The structures appear in SMILES notation. Results filed as inconclusive are left out. The source holds several records for some structures; these can differ, active in one and inactive in another. The source made the active and inactive calls. How the source made its calls: active means hit-call score of the fitted dose curve at least 0.9, where 1 is the maximum; inconclusive means response in the unintended direction; inactive means score below 0.9.

Usually AC50 stands for the midpoint of the concentration-response curve, whichever way the signal moves.

In the assay the target is Nuclear receptor subfamily 1 group I member 2 (Homo sapiens) (UniProt O75469). Briefly: ATG_PXR_TRANS: Attagene TRANS-FACTORIAL HepG2 Assay for human Pregnane X Receptor (PXR) (AID 2283008). The procedure: ATG_TRANS is a cell-based, multiplexed-readout assay that uses HepG2, a human liver cell line, with measurements taken at 24 hours after chemical dosing in a 24-well plate.ATG_PXR_TRANS is one of 30 assay component(s) measured or calculated from the ATG_TRANS assay. It is designed to make measurements of mRNA induction, a form of inducible reporter, as detected with fluorescence intensity signals by Reverse transcription polymerase chain reaction (RT-PCR) and Capillary electrophoresis technology.Data from the assay component ATG_PXR_TRANS was analyzed into 1 assay endpoint. This assay endpoint, ATG_PXR_TRANS, was analyzed in the positive analysis fitting direction relative to DMSO as the negative control and baseline of activity. Using a type of inducible reporter, measures of mRNA for gain-of-signal activity can be used to understand the reporter gene at the transcription factor-level as they relate to the gene NR1I2. Furthermore, this assay endpoint can be referred to as a primary readout, because this assay has produced multiple assay endpoints where this one serves a reporter gene function. To generalize the intended target to other relatable targets, this assay endpoint is annotated to the nuclear receptor intended target family, where the subfamily is non-steroidal.
Sequence of Nuclear receptor subfamily 1 group I member 2 (Homo sapiens) (O75469 whole entry, looked up): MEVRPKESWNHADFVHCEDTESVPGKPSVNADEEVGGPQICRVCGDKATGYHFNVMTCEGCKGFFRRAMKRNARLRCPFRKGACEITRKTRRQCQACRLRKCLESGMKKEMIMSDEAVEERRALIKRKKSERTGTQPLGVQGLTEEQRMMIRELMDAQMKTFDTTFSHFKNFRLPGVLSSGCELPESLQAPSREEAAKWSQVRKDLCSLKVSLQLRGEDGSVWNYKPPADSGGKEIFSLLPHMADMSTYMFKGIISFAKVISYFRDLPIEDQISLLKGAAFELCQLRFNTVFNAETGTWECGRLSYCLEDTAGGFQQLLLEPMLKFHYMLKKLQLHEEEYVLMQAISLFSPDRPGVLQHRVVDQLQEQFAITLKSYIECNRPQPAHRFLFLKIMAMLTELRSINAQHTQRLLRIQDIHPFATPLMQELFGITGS
Human liver HepG2 cells are transiently transfected with multiple reporter transcription units (MRTUs) in 6-well plates using FuGene 6 reagent (Roche; 3 ml FuGene/1 mg DNA). The MRTU constructs are regulated by a cis-regulating element (promoter). […] A major difference between the CIS and TRANS system is that in CIS activities of endogenous TFs are measured, whereas the TRANS assay evaluates changes in activities of exogenous, chimeric NR-Gal4 proteins. […] At the end of 24 hour incubation, total RNA was isolated using TriZol reagent (Invitrogen). The isolated RNA is then reverse-transcribed using oligo(dT) primer and Mo-MLV reverse transcriptase (Invitrogen) with DNAse I (Ambion) treatment for 30 min. The one-tenth of the produced cDNA was amplified by PCR using Taq DNA polymerase (Invitrogen) and two reporter sequence-specific primers. The PCR products were fluorescently labeled by primer extension with 6-arboxyfluorescein (6-FAM) 5'-labeled reporter sequence-specific primer (2 min at 95 C, 20 s at 68 C and 10 min at 72 C) and these products were digested with 5U of HpaI (New England Biolabs) for 2h at 37 C. The fragments were purified using Qiaquick PCR columns (Qiagen), analyzed on an ABI 3130xL genetic analyzer (Applied Biosystems) with peak positions identified by using a set of X-rhodamine (ROX)-labeled MapMarker1000 molecular weight standards (BioVentures). The raw capillary electrophoresis data was processed using Attagraph software (Attagene).
With `CC1=CC(=O)c2ccccc2C1=O`, the AC50 is 7.29 µM (active). `C=CC(=O)OCCC(F)(F)C(F)(F)C(F)(F)C(F)(F)C(F)(F)C(F)(F)F`: the result was inactive. `CCCCCCCCCCCC(=O)NCCCN(C)C`: the compound was called inactive. For `COC(O)c1ccccc1` (stereo not given), the compound was classed as inactive. In the case of `NNc1nc(-c2ccc([N+](=O)[O-])cc2)cs1`, the result was inactive. Regarding `CN(C)CCOC(c1ccccc1)c1ccccc1`, the outcome was inactive.

Consider `c1cnc2c(c1)ccc1cccnc12`, for which the compound was classed as inactive and the half-maximal activity concentration (AC50) is 26.4 µM (active).

On to `COCN(COC)c1nc(N(COC)COC)nc(N(COC)COC)n1`, for which the outcome was inactive. As to `CC(C)(C)c1ccc(CCC=O)cc1`, the half-maximal activity concentration (AC50) is 29.3 µM (active). In the case of `CC(=O)Nc1ccc(S(N)(=O)=O)cc1`, the outcome was inactive. In the case of `CCCCCCCCCCCC[N+](C)(C)Cc1ccccc1`, the outcome was inactive.

On to `CCCCC=O`, for which the outcome was inactive.

On to `O=C(Nc1cccc([N+](=O)[O-])c1)c1cc2ccccc2cc1O`, for which the half-maximal activity concentration (AC50) is 8.27 µM (active).

Consider `CCCCC(CC)C(=O)OCCOCCOCCOCCOC(=O)C(CC)CCCC` (stereo not given), for which the AC50 was 35.3 µM (active). Consider `Cc1cc(Cc2cc(C)cc(C(C)(C)C)c2O)c(O)c(C(C)(C)C)c1`, for which the AC50 was 0.0594 µM (active). `CCOC(OCC)C(=O)c1ccccc1`: the half-maximal activity concentration (AC50) was 16.7 µM (active).

Consider `CCOC(=O)c1nc(C(Cl)(Cl)Cl)n(-c2ccc(Cl)cc2Cl)n1`, for which the AC50 was 7.68 µM (active).

In the case of `C[C@]12CC[C@@H]3c4ccc(O)cc4CC[C@H]3[C@@H]1CC[C@@H]2OC(=O)CCC1CCCC1`, the compound was classed as inactive. With `CCC(=O)C=Cc1ccc(OC)cc1`, the call was inactive.

For the compound `CC1=NN(c2ccccc2)C(=O)C1`, the result was inactive. With `Cc1ccc(N=Nc2c(O)ccc3ccccc23)c(C)c1`, the AC50 is 3.36 µM (active). Consider `FC(F)=C(F)C(F)(F)C(F)(F)C(F)(F)C(F)F`, for which the compound was called inactive. Regarding `CCOC(=O)CN[C@@H](C(=O)N1CC[C@H]1C(=O)NCc1ccc(/C(N)=N/O)cc1)C1CCCCC1`, the outcome was inactive. Turning to `O=C(OC(=O)C(F)(F)C(F)(F)F)C(F)(F)C(F)(F)F`, the compound was called inactive. Take `C=Cc1ccc(O)c(OC)c1`: the AC50 was 70.3 µM (active). Consider `C/C=C/C(=O)C1=C(C)CCCC1(C)C`, for which the AC50 was 19.8 µM (active). Regarding `FC(F)(F)C(F)(F)C(F)(F)C(F)(F)I`, the outcome was inactive. As to `Brc1cc(Br)c(Oc2c(Br)cc(Br)c(Br)c2Br)cc1Br`, the call was inactive. Consider `O=C(NO)c1ccccc1`, for which the compound was classed as inactive. As for `CCCCCCCCCCCC`, the compound was called inactive. Consider `O=S(=O)(c1ccc(OCc2ccccc2)cc1)c1ccccc1O`, for which the AC50 is 3.73 µM (active). Turning to `CC1CNCC(C)O1` (stereo not given), the outcome was inactive.

For `CCCCN(C)C`, the result was inactive. As to `CNNCc1ccc(C(=O)NC(C)C)cc1`, the compound was called inactive. As for `O=C1Cc2ccccc2N1c1c(Cl)cccc1Cl`, the concentration at half-maximal activity (AC50) was 0.517 µM (active).

In the case of `Cc1cc(=O)oc2cc(O)ccc12`, the outcome was inactive and the AC50 is 12 µM (active). For `NC(C(F)(F)F)C(F)(F)F`, the call was inactive. Regarding `CCCCCCCCCCCCCCCC(=O)OC`, the result was inactive.

The values are drawn from PubChem BioAssay (EPA / NIEHS).
